Results reported in ChEMBL document CHEMBL1961873, “Compounds: GSK PKIS; Assays: Nanosyn kinase panel” (2012).

target: T1, Serine/threonine-protein kinase BRSK2 (Homo sapiens) (UniProt Q8IWQ3); settings: at 1 µM;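 further: mean kinase inhibition reported within the GSK PKIS dataset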
T1 sequence (whole entry): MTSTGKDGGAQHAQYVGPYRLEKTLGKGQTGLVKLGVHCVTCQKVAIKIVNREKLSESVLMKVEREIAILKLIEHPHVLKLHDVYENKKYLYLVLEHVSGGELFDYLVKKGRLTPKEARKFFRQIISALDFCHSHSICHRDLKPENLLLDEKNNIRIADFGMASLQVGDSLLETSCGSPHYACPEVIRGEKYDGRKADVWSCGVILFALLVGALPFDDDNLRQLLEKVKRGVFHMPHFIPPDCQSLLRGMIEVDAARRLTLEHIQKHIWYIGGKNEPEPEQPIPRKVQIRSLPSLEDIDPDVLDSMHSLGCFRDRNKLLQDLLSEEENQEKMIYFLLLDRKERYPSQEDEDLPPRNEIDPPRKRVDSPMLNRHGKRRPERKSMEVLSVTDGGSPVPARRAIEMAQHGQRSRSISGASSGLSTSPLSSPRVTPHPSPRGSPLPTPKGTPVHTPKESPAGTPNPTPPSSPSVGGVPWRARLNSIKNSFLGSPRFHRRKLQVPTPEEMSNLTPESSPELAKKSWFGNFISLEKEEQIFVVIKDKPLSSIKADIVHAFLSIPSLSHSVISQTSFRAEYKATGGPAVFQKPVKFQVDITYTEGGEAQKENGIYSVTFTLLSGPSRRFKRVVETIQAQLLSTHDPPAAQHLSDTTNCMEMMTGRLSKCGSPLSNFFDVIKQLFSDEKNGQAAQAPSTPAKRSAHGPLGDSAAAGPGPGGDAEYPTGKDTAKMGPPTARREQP

Compound | inhibition [%]
COc1cc2ncn(-c3cc(O[C@H](C)c4ccccc4Cl)c(C(N)=O)s3)c2cc1OC | 69.2
NC(=O)c1ccc(-c2nc(-c3ccccn3)c(-c3ccc4c(c3)OCO4)[nH]2)cc1 | 1.06
Cn1cc(C=C2C(=O)Nc3cccnc32)c2ccccc21 | 12.3
CNC(=O)c1cncc(/C=C/c2c(Cl)cccc2Cl)c1 | 9.33
COc1cc2ncn(-c3cc(OCc4ccccc4C(F)(F)F)c(C(N)=O)s3)c2cc1OC | 52.4
O=C1Nc2ccc(C(=O)c3ccco3)cc2C1=Cc1cc(Cl)c(O)c(Cl)c1 | 13.1
COc1ccc(-c2nn3ncccc3c2-c2ccnc(Nc3ccc(Cl)c(C(F)(F)F)c3)n2)cc1 | 4.49
CS(=O)(=O)Nc1ccc(N/C=C2\C(=O)Nc3ccccc32)cc1 | 30.6
Fc1cccc(COc2ccc(Nc3ncnc4sc(-c5cccs5)cc34)cc2Cl)c1 | 1.9
CCN1CCC(CC(=O)Nc2n[nH]c3nc(-c4cccs4)c(Br)cc23)CC1 | 18.5
O=C1NC(=O)C(c2ccccc2Cl)=C1Nc1cccc(O)c1 | 8.81
CCn1c(-c2nonc2N)nc2cncc(C(=O)N3CCNCC3)c21 | 2.15
CN1CCC(C(=O)Nc2n[nH]c3nnc(-c4ccccc4)cc23)CC1 | 6.52
CS(=O)(=O)CCN(CC#N)Cc1ccc(-c2ccc3ncnc(Nc4ccc(OCc5cccc(F)c5)c(Cl)c4)c3c2)o1 | 0.65
COc1ccc(-c2coc3ncnc(N)c23)cc1 | 4.44
Cc1ccc(NC(=O)c2ccnc(N3CCCC3)c2)cc1-c1ccc(C(=O)NCC2CC2)cc1 | 4.83
CCn1c(-c2nonc2N)nc2c(C#CC(C)(C)O)nc(CN3CCCC3)cc21 | 3.23

Compound | inhibition [%]
CCn1c(-c2nonc2N)nc2c(N3CCCC3)nccc21 | 3.56
[O-][S+]1CCN(Cc2ccc(-c3ccc4ncnc(Nc5ccc(OCc6ccccc6)c(F)c5)c4c3)o2)CC1 | 5.63
CCCN1CCC=C(c2ccc(Nc3nc(Nc4ccccc4C(N)=O)c4cc[nH]c4n3)c(C)c2)C1 | 6.53
CC1=C(C(=O)Nc2ccc3[nH]ncc3c2)C(c2ccc(F)cc2)NC(=O)N1 (stereo not drawn) | 15.5
COc1cccc(-n2ncc3c(N/N=C/c4cccc(F)c4)ncnc32)c1 | 20.5
Cc1ccc(C(=O)NC2CCCCC2)cc1-c1ccc(C(=O)NCC2CC2)cc1 | -1.13
Nc1ncnc2occ(-c3ccc(NC(=O)Nc4cc(C(F)(F)F)cc(C(F)(F)F)c4)cc3)c12 | 0.11
CC(C)=Cc1cccc2c1/C(=N/Nc1ccc(S(N)(=O)=O)cc1)C(=O)N2 | 58.2
CC1=C(C(=O)Nc2ccc3[nH]ncc3c2)C(c2ccc3ccccc3c2)CC(=O)N1 (stereo not drawn) | 31.3
COc1ccc(-c2ccncc2)cc1C(N)=O | 8.59
COc1cc2ncn(-c3cc(OCc4ccccc4Cl)c(C(N)=O)s3)c2cc1OC | 48.6
CCn1c(-c2nonc2N)nc2cnc(Oc3cccc(NC(=O)c4ccc(OCCN5CCOCC5)cc4)c3)cc21 | 2.71
CN(C)c1cc2c(Nc3ccc4nc(Cc5ccccc5)[nH]c4c3)ncnc2cn1 | 4.52
N#Cc1c(NC(=O)c2cccc3ccccc23)sc2c1CCCC2 | 6.1
Cc1cccc(-c2n[nH]cc2-c2ccc3ncccc3n2)n1 | 2.14
NS(=O)(=O)c1cccc(-c2ccc3c(NC(=O)C4CC4)n[nH]c3c2)c1 | 51.8
O=C1NC(=O)C(c2cccc(Cl)c2)=C1Nc1ccc(O)c(Cl)c1 | 19

target: Calcium/calmodulin-dependent protein kinase type 1D (Homo sapiens) (UniProt Q8IU85); settings: at 0.1 µM;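 further: reported figure is the mean inhibition of CAMK1D, from the GSK PKIS screening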
Sequence (Q8IU85 whole entry, looked up): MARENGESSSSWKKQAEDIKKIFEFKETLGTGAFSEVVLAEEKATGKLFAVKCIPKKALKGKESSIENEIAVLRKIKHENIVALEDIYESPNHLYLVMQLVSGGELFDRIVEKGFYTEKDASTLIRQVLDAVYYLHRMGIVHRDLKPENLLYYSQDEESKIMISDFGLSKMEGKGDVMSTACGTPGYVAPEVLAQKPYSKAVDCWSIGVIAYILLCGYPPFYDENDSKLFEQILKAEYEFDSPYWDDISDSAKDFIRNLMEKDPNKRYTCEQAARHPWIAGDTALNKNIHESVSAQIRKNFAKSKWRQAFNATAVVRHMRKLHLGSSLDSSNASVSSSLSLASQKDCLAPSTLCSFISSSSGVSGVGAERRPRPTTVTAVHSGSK

Compound | inhibition [%]
COc1cc2ncn(-c3cc(O[C@H](C)c4ccccc4Cl)c(C(N)=O)s3)c2cc1OC | 1.01
NC(=O)c1ccc(-c2nc(-c3ccccn3)c(-c3ccc4c(c3)OCO4)[nH]2)cc1 | 0.53
Cn1cc(C=C2C(=O)Nc3cccnc32)c2ccccc21 | 0.99
CNC(=O)c1cncc(/C=C/c2c(Cl)cccc2Cl)c1 | -0.35
COc1cc2ncn(-c3cc(OCc4ccccc4C(F)(F)F)c(C(N)=O)s3)c2cc1OC | -0.86
O=C1Nc2ccc(C(=O)c3ccco3)cc2C1=Cc1cc(Cl)c(O)c(Cl)c1 | -0.26
COc1ccc(-c2nn3ncccc3c2-c2ccnc(Nc3ccc(Cl)c(C(F)(F)F)c3)n2)cc1 | -0.51
CS(=O)(=O)Nc1ccc(N/C=C2\C(=O)Nc3ccccc32)cc1 | -1.16
Fc1cccc(COc2ccc(Nc3ncnc4sc(-c5cccs5)cc34)cc2Cl)c1 | -1.31
CCN1CCC(CC(=O)Nc2n[nH]c3nc(-c4cccs4)c(Br)cc23)CC1 | -0.45
O=C1NC(=O)C(c2ccccc2Cl)=C1Nc1cccc(O)c1 | 1.44
CCn1c(-c2nonc2N)nc2cncc(C(=O)N3CCNCC3)c21 | 0.79
CN1CCC(C(=O)Nc2n[nH]c3nnc(-c4ccccc4)cc23)CC1 | 0.42
CS(=O)(=O)CCN(CC#N)Cc1ccc(-c2ccc3ncnc(Nc4ccc(OCc5cccc(F)c5)c(Cl)c4)c3c2)o1 | -1.29
COc1ccc(-c2coc3ncnc(N)c23)cc1 | 1.1
Cc1ccc(NC(=O)c2ccnc(N3CCCC3)c2)cc1-c1ccc(C(=O)NCC2CC2)cc1 | 0.91
CCn1c(-c2nonc2N)nc2c(C#CC(C)(C)O)nc(CN3CCCC3)cc21 | 1.23

Compound | inhibition [%]
CCn1c(-c2nonc2N)nc2c(N3CCCC3)nccc21 | -0.31
[O-][S+]1CCN(Cc2ccc(-c3ccc4ncnc(Nc5ccc(OCc6ccccc6)c(F)c5)c4c3)o2)CC1 | -0.91
CCCN1CCC=C(c2ccc(Nc3nc(Nc4ccccc4C(N)=O)c4cc[nH]c4n3)c(C)c2)C1 | 1.21
CC1=C(C(=O)Nc2ccc3[nH]ncc3c2)C(c2ccc(F)cc2)NC(=O)N1 (stereo not drawn) | 0.49
COc1cccc(-n2ncc3c(N/N=C/c4cccc(F)c4)ncnc32)c1 | 0.51
Cc1ccc(C(=O)NC2CCCCC2)cc1-c1ccc(C(=O)NCC2CC2)cc1 | 3.13
Nc1ncnc2occ(-c3ccc(NC(=O)Nc4cc(C(F)(F)F)cc(C(F)(F)F)c4)cc3)c12 | 1.67
CC(C)=Cc1cccc2c1/C(=N/Nc1ccc(S(N)(=O)=O)cc1)C(=O)N2 | 0.31
CC1=C(C(=O)Nc2ccc3[nH]ncc3c2)C(c2ccc3ccccc3c2)CC(=O)N1 (stereo not drawn) | -0.51
COc1ccc(-c2ccncc2)cc1C(N)=O | -0.75
COc1cc2ncn(-c3cc(OCc4ccccc4Cl)c(C(N)=O)s3)c2cc1OC | 0.78
CCn1c(-c2nonc2N)nc2cnc(Oc3cccc(NC(=O)c4ccc(OCCN5CCOCC5)cc4)c3)cc21 | -0.02
CN(C)c1cc2c(Nc3ccc4nc(Cc5ccccc5)[nH]c4c3)ncnc2cn1 | 1.13
N#Cc1c(NC(=O)c2cccc3ccccc23)sc2c1CCCC2 | 1.08
Cc1cccc(-c2n[nH]cc2-c2ccc3ncccc3n2)n1 | 0.56
NS(=O)(=O)c1cccc(-c2ccc3c(NC(=O)C4CC4)n[nH]c3c2)c1 | -0.5
O=C1NC(=O)C(c2cccc(Cl)c2)=C1Nc1ccc(O)c(Cl)c1 | 1.1
